# Reference: ChEMBL document CHEMBL3988442, “University of Dundee, Small-Polar-MMV Screening Library” (2021)
# In all, about 48,000 compounds went through this assay and about 13,000 (27%) showed an effect of 50% or more. This is one part of the list.
# System: Wolbachia pipientis
# Assay: Anti-Wolbachia Cell-Based Screen
# Format: functional
# Set-up: scale not given: in the data most compounds retested in dose-response had high values
# Conditions: 5 µM
row,Compound,Percent Effect
1,CN1C(Cn2cccn2)C[C@@H]2CN(Cc3ccccn3)CC[C@@H]21.O=C(O)C(F)(F)F.O=C(O)C(F)(F)F.O=C(O)C(F)(F)F.O=C(O)C(F)(F)F (stereo partly drawn),100.1%
2,CN(C)C(=O)CN1CCCC2(CCN(c3ccc(C#N)cn3)C2)C1.O=C(O)C(F)(F)F (stereo not drawn),-7.726%
3,CN1CCN2C(=O)N(C3CCOCC3)C[C@H]2C1,-7.245%
4,NC(=O)CN1CCCN(C(=O)Cc2ccc3c(c2)OCO3)CC1,-4.573%
5,Cc1ncc(CN2CCN(C(=O)N(C)C)[C@@H]3CS(=O)(=O)C[C@@H]32)cn1,93.36%
6,COC(=O)CCC(=O)NC(C)Cc1ccccc1Br (stereo not drawn),5.861%
7,COc1cc2nc(NCc3ccc(C)nc3)nc(N)c2cc1OC,15.36%
8,O=C(O)C(F)(F)F.O=C(O)C(F)(F)F.O=C(O)C(F)(F)F.c1cc(CN2CCN3C[C@H](Oc4cncnc4)C[C@H]3C2)ccn1,106.9%
9,Cc1noc(C)c1CN1CCCC2(C1)CN(c1nccs1)CCO2.O=C(O)C(F)(F)F (stereo not drawn),-6.248%
10,Cc1cnc(N2CCC3(CC2)COCCN(C(C)C)C3)nc1.O=C(O)C(F)(F)F,7.175%
11,NC1(c2nc(-c3ccccc3)cc(=O)[nH]2)CCCCC1,-11.2%
12,Cc1ccc2c(c1)C1(CCNCC1)CC2NC(C)C.Cl.Cl (stereo not drawn),-0.3898%
13,NC(=O)CC1CC2(CCNCC2)c2cc(F)ccc21.O=C(O)C(F)(F)F (stereo not drawn),111.2%
14,Cn1ccnc1CN1CCN2C[C@H](OCc3cccnc3)C[C@H]2C1.O=C(O)C(F)(F)F.O=C(O)C(F)(F)F.O=C(O)C(F)(F)F,-4.128%
15,O=C(O)C(F)(F)F.O=C(O)C(F)(F)F.c1cc(CN2C[C@@H]3COC[C@]3(COCC3CC3)C2)ccn1,8.652%
16,O=C(O)C(F)(F)F.O=C(O)C(F)(F)F.O=C1CC2(CCN(Cc3ccncc3)C2)CN1c1cccc(F)c1 (stereo not drawn),10.56%
17,Cn1cnc(S(=O)(=O)N2C[C@H]3CN(Cc4cccnc4)C[C@H]3C2)c1.O=C(O)C(F)(F)F.O=C(O)C(F)(F)F.O=C(O)C(F)(F)F,-11.02%
18,O=C1NCc2ccccc2CC12CCN(Cc1ccncc1Cl)C2 (stereo not drawn),100.7%
19,CCCN1CCN(C(=O)c2cnc(C)nc2)[C@H]2CS(=O)(=O)C[C@H]21,-7.853%
20,CCCc1nnc2sc(C3CCN(CC)CC3)nn12,103.4%
21,c1ccc(C(Cn2cnnc2)N2CCOCC2)nc1 (stereo not drawn),9.343%
22,CC(C)NC1CC2(CCNCC2)c2cc(F)ccc21.Cl.Cl (stereo not drawn),1.689%
23,O=C(O)C(F)(F)F.O=C(O)C(F)(F)F.c1ccc(CN2CCN3C[C@H](Oc4cncnc4)C[C@H]3C2)nc1,117.2%
24,CC(C)CN1C(=O)CO[C@@H]2CNC[C@H]21,-9.19%
25,CN(C)CCN(C(=O)Cc1ccc2c(c1)OCCO2)C1CCN(C)CC1.O=C(O)CC(O)(CC(=O)O)C(=O)O,109%
26,O=C(NCCc1ccncc1)[C@H]1CC[C@@H]2[C@@H](CCN2C2CCC2)O1,-5.975%
27,COC(=O)NCCC(=O)NC(C)Cc1ccccc1Br (stereo not drawn),-17.72%
28,CC(C)CCN1CCC2(CNS(=O)(=O)c3cccnc3O2)C1 (stereo not drawn),113.8%
